Results: ChEMBL document CHEMBL3433997, “St. Jude Leishmania screening dataset” (2016)

target: Glucose transporter (Leishmania mexicana) (UniProt O61059); test: ST_JUDE_LEISH: Cytotoxicity at 2uM final concentration against transgenic Leishmania Mexicana promastigotes LmGT2 that are glucose transport deficient and complemented with the L. Mexicana glucose transporter 2. Activity is measured by DNA content using SYBR green in vitro; format: functional

SMILES | inhibition [%]
Cc1cc(C(=O)N[C@H]2CCN(Cc3ccc(OCCCN(C)C)cc3)C2)ccc1Br | 1.98
COc1ccc2nccc([C@@H](O)CN3CCC(NCc4ccc5nc[nH]c(=O)c5c4)CC3)c2c1 | -1.45
CN1CCN(Cc2cccc(-c3ccc4c(Nc5ccc(Oc6cccnc6)cc5)ccnc4c3)c2)CC1 | 4.34
CC(C)(C)CC(C)(C)c1ccc(O)c(C(=O)Nc2cccc([N+](=O)[O-])c2)c1 | 1.44
Cc1cc(N2CCCC2=O)ccc1-c1ccc(C(=O)N2CCC(Oc3cccc(Cl)c3)CC2)cc1 | 3.87
CC1CN(c2cc(=O)n(Cc3cccc(NC(=O)Nc4ccc(-c5ccccc5)cc4)c3)cn2)CC(C)N1 (stereo not given) | -1.85
CCOc1cc(C(=O)Nc2ccc3nc(N(CC)CC)cc(C)c3c2)cc(OCC)c1OCC | -3.87
O=C(c1ccc(F)cc1)N1CCOC(CCN2CCC(c3ccccc3)CC2)(c2ccc(Cl)c(Cl)c2)C1 (stereo not given) | 5.2
O=C(Nc1cccc(-c2nn3ccccc3c2-c2ccnc(Nc3cccc(-c4cnco4)c3)n2)c1)C1CCCCC1 | -0.16
O=C(Cn1c(CCc2cccc(F)c2F)nc(=O)c2ccccc21)N(CCN1CCCCC1)Cc1ccc(-c2ccc(C(F)(F)F)cc2)cc1 | 4.32
CN(C)CC(O)C(c1ccccc1)c1ccc(Cl)cc1 (stereo not given) | 0.76
CCNc1cc(C)nc(Nc2ccc(NC(=O)c3ccc(OC)c(OC)c3)cc2)n1 | 2.34
CCCCCCCN1CC[C@@H](CCCc2ccnc3ccc(OCCCCNC(N)=O)cc23)[C@@H](CC)C1 | 2.79
CCOc1ccc(CCCON2C(=N)N=C(N)NC2(C)C)cc1 | 9.73
COCCNCc1cccc(-c2ccc3c(Nc4cc(O)c(Cl)cc4F)ccnc3c2)c1 | 2.93
N#Cc1ccc(N(CCOc2ccc(Cl)c(F)c2)Cc2ccccc2C(F)(F)F)cc1C(F)(F)F | -1.25
CC(=O)Nc1ncc(C(=O)Nc2cccc(-c3ccc(-c4nc5ccccc5[nH]4)cc3)c2)s1 | 1.08
CCCCNC(=O)c1cc(CNC2CCCCC2)ccc1-c1cccc(CNCc2ccc(-c3ccccc3)cc2)c1 | 2.67
CC(C)(C)c1ccc(CN2CCC(NC(=O)c3ccc(-c4cccc(Cl)c4)s3)CC2)cc1 | 7.09
Oc1ccccc1CN1CCCC(COC(c2ccc(F)cc2)c2ccc(F)cc2)C1 (stereo not given) | 0.55
Cc1cc(C)n(-c2nc(Nc3cccc(C(F)(F)F)c3)nc(-n3nc(C)cc3C)n2)n1 | -1.11
CC(C)CNCc1cccc(-c2cccc(CN(CCCN3CCN(C)CC3)C(=O)/C=C/c3ccccc3)c2)c1 | -4.91
N#CCc1ccc(Nc2nccc(Nc3ccc(Oc4ccccc4)cc3)n2)cc1 | 1.09
Cc1c(CCc2cccc(F)c2F)[nH]c2ccccc2c1=O | 0.83
C=CCN(c1nc(NC)nc(NCc2c(OC)cccc2OC)n1)C1CCCC1 | 1.88
